We go through 15 compounds from ChEMBL document CHEMBL3433997, “St. Jude Leishmania screening dataset” (2016).

For the experiment, the target named is Solute carrier family 2, facilitated glucose transporter member 1 (Homo sapiens) (UniProt P11166). Put plainly: ST_JUDE_LEISH: Cytotoxicity at 2uM final concentration against transgenic Leishmania Mexicana promastigotes LmGLUT1 that are glucose transport deficient and complemented with the human glucose transporter GLUT1. Activity is measured by DNA content using SYBR green in vitro. It is filed as functional.
Solute carrier family 2, facilitated glucose transporter member 1 (Homo sapiens), sequence (P11166 whole entry): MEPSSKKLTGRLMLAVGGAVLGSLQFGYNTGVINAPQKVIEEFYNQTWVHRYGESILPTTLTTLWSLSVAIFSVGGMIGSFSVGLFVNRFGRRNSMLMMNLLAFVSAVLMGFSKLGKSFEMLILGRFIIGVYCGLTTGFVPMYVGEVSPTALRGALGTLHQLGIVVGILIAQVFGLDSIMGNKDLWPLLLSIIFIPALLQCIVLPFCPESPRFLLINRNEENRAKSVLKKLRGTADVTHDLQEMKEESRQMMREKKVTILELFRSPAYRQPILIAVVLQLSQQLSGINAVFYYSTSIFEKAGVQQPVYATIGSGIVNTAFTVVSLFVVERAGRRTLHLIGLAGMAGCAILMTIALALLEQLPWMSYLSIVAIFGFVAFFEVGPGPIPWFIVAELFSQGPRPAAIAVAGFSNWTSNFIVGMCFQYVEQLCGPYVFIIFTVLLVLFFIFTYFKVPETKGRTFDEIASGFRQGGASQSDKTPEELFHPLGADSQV
Consider `COc1ccc2[nH]ccc(=NN=Cc3ccccc3)c2c1`, for which the inhibition was 13.5%.

Regarding `O=c1cc(NCCCCNCc2cccc(Cl)c2)[nH]c2ccccc12`, the inhibition came to 3.6%.

Consider `Cc1cc(=NN=Cc2ccc(Cl)cc2)c2cc(F)ccc2[nH]1`, for which the inhibition is -0.08%.

Consider `Cc1cccc2nc(-c3ccc(-c4cccc(CNCCCN5CCCC5=O)c4)s3)[nH]c12`, for which the inhibition stood at 3.74%.

Turning to `O=C(NCCCN1CCC(Cc2ccccc2)CC1)c1cc2c(Cl)nc3ccccc3c2s1`, the inhibition stood at 0.05%.

Turning to `CCn1ccc2c(N3CCCS3(=O)=O)cc(C(=O)N[C@@H](Cc3ccccc3)[C@H](O)CNC(C)(C)CCCC(C)C)cc21`, the inhibition turned out to be 7.39%.

Consider `Cc1cccc2nc(-c3ccc(-c4ccc(CN5CCC(C(N)=O)CC5)cc4)cc3)[nH]c12`, for which the inhibition came out at 6.51%.

`O=C(CCc1c[nH]cn1)Nc1cccc(-c2ccc(-c3nc4cc(F)ccc4[nH]3)s2)c1`: the inhibition was found to be 10.2%.

For the compound `O=C(Nc1ccc(Oc2ccc(OC(F)(F)F)cc2)cc1)c1ccco1`, the inhibition is 2.92%.

`CC(=O)Nc1ccc(OCCN(Cc2ccccc2C(F)(F)F)c2ccc(C#N)c(C(F)(F)F)c2)cc1`: the inhibition worked out at 18.7%.

With `COc1ccc(-c2nc(NC(=O)Cc3ccc(OC)c(OC)c3)sc2C)cc1`, the inhibition turned out to be 1.75%.

Turning to `COc1ccc(NCCCNc2ccnc3ccccc23)cc1`, the inhibition turned out to be 5.01%.

For the compound `Cc1nc2ccc3ccc(CNc4ccc5c(c4)CN([C@H](CCC(=O)O)C(=O)O)C5=O)cc3c2c(=O)[nH]1`, the inhibition was 3.36%.

As for `Cc1cccc2nc(-c3ccc(-c4ccc(C(=O)NCCN5CCCC5)cc4)cc3)[nH]c12`, the inhibition stood at 0.86%.

Take `CC(C)(C)NCCN(Cc1ccc(-c2ccc(C(F)(F)F)cc2)cc1)C(=O)Cn1c(CCc2cccc(F)c2F)nc(=O)c2ccccc21`: the inhibition worked out at 3%.

Broadly, the inhibition is the drop in the measured response relative to a control, in per cent.
